PfM18AAP inh-1 = blocks P. falciparum M18 aspartyl aminopeptidase. recombinant PfM18AAP, H-Glu-NHMec fluorogenic cleavage. inhibition, % at 7.35 µM. 290,000 compounds, 1.2% hits. AID 1822;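 active = inhibition above the campaign mean inhibition over all tested compounds plus 3 SD, cut at about 28% in these data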;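 also: 0% = plate median of test compound wells and 100% = 2 mM ZnCl2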
PHOSPHO1 inh = blocks human PHOSPHO1 phosphatase activity. recombinant PHOSPHO1, absorbance phosphatase assay. inhibition, % at 13.3 µM. AID 1565. 290,000 compounds, 1.1% hits; in the data active = inhibition above about 60%
HDAC3 inhib = inhibitors of human histone deacetylase 3; recombinant HDAC3, fluorogenic peptide/trypsin coupled, fluorescence; inhibition, % at 8.3 µM; 320,000 compounds, 0.15% hits; in the data active = inhibition above about 26%, passing the limit was not always enough
Target sequence (O15379 whole entry, looked up): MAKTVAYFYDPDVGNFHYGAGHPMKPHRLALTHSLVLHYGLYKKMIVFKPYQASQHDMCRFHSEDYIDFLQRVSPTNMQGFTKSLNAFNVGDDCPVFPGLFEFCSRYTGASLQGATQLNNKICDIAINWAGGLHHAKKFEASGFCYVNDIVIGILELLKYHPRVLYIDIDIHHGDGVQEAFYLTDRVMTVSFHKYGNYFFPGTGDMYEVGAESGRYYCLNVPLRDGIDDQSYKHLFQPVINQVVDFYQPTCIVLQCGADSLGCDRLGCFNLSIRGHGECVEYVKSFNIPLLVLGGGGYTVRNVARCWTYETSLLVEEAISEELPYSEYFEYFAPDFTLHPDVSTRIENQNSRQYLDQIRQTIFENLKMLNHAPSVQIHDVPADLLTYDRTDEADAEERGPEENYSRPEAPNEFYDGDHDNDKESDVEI
UBC9 SUMO inh = SUMOylation inhibition | inhibition, % at 35 µM | 290,000 compounds, 0.36% hits | HTRF SUMOylation assay, SAE1/SAE2 + UBC9, in vitro; in the data active = inhibition above about 50%, passing the limit was not always enough
p97 ATPase inh = inhibitors of human p97 ATPase | recombinant p97 ATPase, Kinase-Glo ATP luminescence, 3 h | inhibition, % at 8 µM | 220,000 compounds, 0.42% hits | AID 1481; in the data active = inhibition above about 15%;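 also: 0% = DMSO vehicle and 100% = wells lacking enzyme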
G6PDH counter = inhibits Leuconostoc G6PDH, flagging false hits in G6PDH-based assays. 200,000 compounds, 0.12% hits. Purified L. mesenteroides G6PDH, diaphorase/resazurin coupled fluorescence, 45 min. inhibition, % at 5 µM. AID 1020; in the data active = inhibition above about 50%
PfM18AAP inh-2 = PfM18AAP inhibition, confirmation; AID 2170; 2,400 compounds, 28% hits; shares compounds with PfM18AAP inh-1; recombinant PfM18AAP, H-Glu-NHMec fluorogenic cleavage; inhibition, % at 7.35 µM;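 active = mean inhibition over replicate wells above the hit cutoff set for the earlier primary screen, cut at about 29% in these data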;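 also: 0% = median of test compound wells and 100% = 2 mM ZnCl2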
CTSL1 confirm = counter-screen for PFM18AAP inhibitors: confirmation of human cathepsin L inhibitors; shares compounds with PfM18AAP inh-1; purified cathepsin L1, Z-Leu-Arg-MCA fluorescence; inhibition, % at 5.96 µM; 2,400 tested, under 10 active; AID 2178;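 active = average inhibition across replicates above the hit cutoff set in the earlier primary screen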;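 also: 0% = median of test compound wells and 100% = Z-Phe-Ala-diazomethylketone 1 µM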
* = called active by the depositor; ! = not active in a repeat. Shown are actives, neighbours in structure and some others; about 2.5% of the full set was active somewhere.

`Cc1cc(NC(=O)CSc2nc(-c3ccccc3)nc3c2c(=O)n(C)c(=O)n3C)no1` gave PfM18AAP inh-1 1, PHOSPHO1 inh 16, HDAC3 inhib 3, UBC9 SUMO inh 8, p97 ATPase inh 7 and G6PDH counter 4.
For Cc1cc(NC(=O)CSc2ncc(C(=O)O)n2-c2ccc(F)cc2)no1 the results were HDAC3 inhib -9.
For COc1ccc(-c2oc(NC(=O)CSc3ncn[nH]3)c(C#N)c2-c2ccc(OC)cc2)cc1 the results were PfM18AAP inh-1 73*, PHOSPHO1 inh 71*, HDAC3 inhib 7, UBC9 SUMO inh -28, p97 ATPase inh 1, G6PDH counter 2, PfM18AAP inh-2 25 and CTSL1 confirm -3.
`O=C(O)c1cn(-c2ccccc2)nc1C(=O)O` gave PfM18AAP inh-1 -5, PHOSPHO1 inh 17, HDAC3 inhib -3, UBC9 SUMO inh -30, p97 ATPase inh 0 and G6PDH counter 5.
For O=C(CSc1nc2scc(-c3ccco3)c2c(=O)n1-c1ccccc1)N1CCOCC1 the results were PfM18AAP inh-1 -2, PHOSPHO1 inh -7, HDAC3 inhib inconclusive, UBC9 SUMO inh 21, p97 ATPase inh 4 and G6PDH counter -1.
Screening Cc1c2cc(O)c(=O)cc-2oc2cc(O)c(O)cc12 returned PfM18AAP inh-1 29*, PHOSPHO1 inh 30, HDAC3 inhib -1, UBC9 SUMO inh 92*!, p97 ATPase inh 29*, G6PDH counter 18, PfM18AAP inh-2 42* and CTSL1 confirm -1.
COC(=O)C1=C(C)NC(=S)NC1c1ccc(-c2cc(Cl)ccc2Cl)o1 (centres undefined) was read as PfM18AAP inh-1 36*, PHOSPHO1 inh -89, HDAC3 inhib 5, UBC9 SUMO inh 23, p97 ATPase inh -2, PfM18AAP inh-2 -55 and CTSL1 confirm 9.
`CC(C)C(C)NC(=O)CN1C(=O)NC(c2ccccc2)(c2ccccc2)C1=O` (centres undefined) gave PfM18AAP inh-1 -6, PHOSPHO1 inh -7, HDAC3 inhib -1 and UBC9 SUMO inh -14.
For CCCOC(=O)Nc1ccc(S(=O)(=O)Nn2cnnc2)cc1 the results were PfM18AAP inh-1 48*, PHOSPHO1 inh -5, HDAC3 inhib 1, UBC9 SUMO inh -10, p97 ATPase inh -4, G6PDH counter 5, PfM18AAP inh-2 51* and CTSL1 confirm -4.
For O=C(Cc1nnc(NC(=O)c2ccccc2)s1)N/N=C\c1ccc(O)c(O)c1 the results were PfM18AAP inh-1 57*, PHOSPHO1 inh 24, HDAC3 inhib -7, UBC9 SUMO inh 14, PfM18AAP inh-2 38* and CTSL1 confirm 0.
For O=C(O)Cc1ccc2ocnc2c1 the results were PfM18AAP inh-1 45*, PHOSPHO1 inh -117, HDAC3 inhib 1, UBC9 SUMO inh 5, p97 ATPase inh -5, G6PDH counter 5, PfM18AAP inh-2 6 and CTSL1 confirm 1.
NC(=O)c1ccc(-n2nnnc2SCC(=O)c2ccc(O)c(O)c2)cc1 was read as PfM18AAP inh-1 51*, PHOSPHO1 inh -71, HDAC3 inhib -2, UBC9 SUMO inh 16, p97 ATPase inh 11, G6PDH counter 12, PfM18AAP inh-2 29* and CTSL1 confirm -1.
For O=C(CSc1ncn[nH]1)c1cccc([N+](=O)[O-])c1 the results were PfM18AAP inh-1 43*, PHOSPHO1 inh -5, HDAC3 inhib inconclusive, UBC9 SUMO inh 20, p97 ATPase inh -4, G6PDH counter -1, PfM18AAP inh-2 38* and CTSL1 confirm -2.
Screening Nc1nc(Nc2ccc(Cl)cc2)n[nH]1 returned PfM18AAP inh-1 32*, PHOSPHO1 inh 3, HDAC3 inhib 5, UBC9 SUMO inh 4, p97 ATPase inh 6, G6PDH counter 3, PfM18AAP inh-2 0 and CTSL1 confirm -2.
Screening Cc1ccc(Nc2nc3ccccc3s2)c(C)c1 returned PfM18AAP inh-1 4, PHOSPHO1 inh 21, HDAC3 inhib 5, UBC9 SUMO inh -11, p97 ATPase inh -2 and G6PDH counter 3.
Screening NC(=O)c1ccc(NC(=O)COC(=O)CC2Sc3ccccc3NC2=O)cc1 (centres undefined) returned HDAC3 inhib 3.

Screening data as filed in PubChem BioAssay.
